Where “and” joins values, the source holds several entries; their conditions need not be identical. Identical values can stand only once. Inconclusive results are not listed. Where a call stands in place of a potency, no number is given. A number with no mark means an inactive call. Calls of active or inactive are those of the source. The call rests on the fitted dose curve; in most records, active means well fitted curve in the direction sought with a large enough effect in the repeat runs; inconclusive means weak or mixed curves; inactive means no such curve, though single readings can be large; an effect the other way counts as inactive or inconclusive.
Legend:
[1] = A CellTox Green Cytotoxicity Assay to monitor cytotoxicity in HEK293 cells - 40 hour (AID 1224871); further: nearly all actives have a fitted effect of over 45% in size; further: potency means the concentration at half of the fitted maximal effect
Procedure, shortened: (§1)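 Cells (HEK293, 600/well) and dye reagent are dispensed together. After 5 h at 37 C, 23 nL compound is pinned in. Plates stay at 37 C for 40 h with fluorescence read at 0h, 8h, 16h, 24h, 32h and 40h.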

[2] = qHTS RealTime-Glo MT Cell Viability Assay in HepG2 cells - 8 hour (AID 1224873); further: nearly all actives have a fitted effect of over 55% in size
Procedure, shortened: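 HepG2 cells (600/well) mixed with RealTime-Glo MT reagent, settled 5 h at 37 C/5% CO2 before compound addition. Nonlytic NanoLuc luminescence from viable-cell prosubstrate reduction read repeatedly during 40 h treatment at 37 C.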

[3] = qHTS RealTime-Glo MT Cell Viability Assay in HEK293 cells - 40 hour (AID 1224874); details: RealTime-Glo luminescence; max response: active compounds read low; further: nearly all actives have a fitted effect of over 50% in size; further: potency means the concentration at half of the fitted maximal effect
Procedure, shortened: (§2)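 Real-time viability in HEK293: signal arises when living cells convert a prosubstrate for NanoLuc in the medium, so luminescence tracks viable cell number. Compound (23 nL, DMSO) added 5 h post-seeding; kinetic reads at 0–40 h, 37 C.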

[4] = A CellTox Green Cytotoxicity Assay to monitor cytotoxicity in HEK293 cells - 24 hour (AID 1224875); further: nearly all actives have a fitted effect of over 45% in size; further: potency means the concentration at half of the fitted maximal effect; on activity change: series mostly up to about 77 µM
Procedure, shortened: as §1

[5] = A CellTox Green Cytotoxicity Assay to monitor cytotoxicity in HepG2 cells - 24 hour (AID 1224878); further: nearly all actives have a fitted effect of over 45% in size; further: potency means the concentration at half of the fitted maximal effect
Procedure, shortened: (§3)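 Cells and non-lytic dye reagent are dispensed together (600 HepG2 cells/well) and incubated 5 h before DMSO compound transfer. Kinetic fluorescence is then recorded in the same wells during 40 h at 37 C.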

[6] = A CellTox Green Cytotoxicity Assay to monitor cytotoxicity in HepG2 cells - 40 hour (AID 1224879); further: nearly all actives have a fitted effect of over 40% in size; further: potency means the concentration at half of the fitted maximal effect
Procedure, shortened: as §3

[7] = qHTS RealTime-Glo MT Cell Viability Assay in HEK293 cells - 0 hour (AID 1224880); further: top concentration of the series differs between compounds; nearly all actives have a fitted effect of over 45% in size
Procedure, shortened: as §2

[8] = qHTS RealTime-Glo MT Cell Viability Assay in HEK293 cells - 16 hour (AID 1224872); further: top concentration of the series differs between compounds; nearly all actives have a fitted effect of over 50% in size
Procedure, shortened: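 Assay medium contained NanoLuc luciferase plus cell-permeant prosubstrate, added with HEK293 cells at 600 cells/well. After 5 h at 37 C/5% CO2 compounds were added; plates stayed at 37 C for 40 h with serial luminescence reads.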

[9] = A CellTox Green Cytotoxicity Assay to monitor cytotoxicity in HepG2 cells - 16 hour (AID 1224876); further: nearly all actives have a fitted effect of over 45% in size
Procedure, shortened: as §3

[10] = qHTS RealTime-Glo MT Cell Viability Assay in HepG2 cells - 32 hour (AID 1224877); further: nearly all actives have a fitted effect of over 55% in size
Procedure, shortened: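 qHTS, HepG2, 600 cells/well, RealTime-Glo (NanoLuc + prosubstrate) added with cells; 5 h preincubation; DMSO compound addition; 37 C; luminescence at 0/8/16/24/32/40 h.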

In the case of `Cc1cc(OC(=O)N(C)C)nn1C(=O)N(C)C`, the Potency [1] is reported as “inactive”, the outcome [2] is reported as “inactive” and the max response [3] is reported as 2%. For the same compound, the Potency [4] was “inactive”, the Potency [5] was “inactive” and the Potency [6] was “inactive”. For the same compound, the outcome [7] was “inactive”.
In the case of `C=CCc1cc(OC)c2c(c1)OCO2`, the Potency [8] is reported as “inactive”, the outcome [2] is reported as “inactive” and the max response [3] is reported as 8.43%. For the same compound, the Potency [9] was “inactive”, the Potency [10] was “inactive” and the Potency [5] was “inactive”. For the same compound, the Potency [6] was “inactive” and the outcome [7] was “inactive”.
With `O=P(O)(O)CN(CP(=O)(O)O)CP(=O)(O)O` the cytotoxicity increase [1] was 32.5% [at 15.8 µM], the outcome [2] was “inactive” and the activity change [4] was 29.5% [at 15.8 µM, active compounds read high]. For the same compound, the Potency [9] was “inactive”, the Potency [10] was “inactive” and the Potency [5] was “inactive”. For the same compound, the Potency [6] was “inactive”.
With `CCOC1Oc2ccc(OS(C)(=O)=O)cc2C1(C)C` (stereo unspecified) the Potency [1] was “inactive”, the Potency [3] was 34.4 µM (active) and the Potency [4] was “inactive”. The Potency [10] was “inactive”, the Potency [5] was “inactive” and the Potency [6] was “inactive”. The outcome [7] was “inactive”.
For `N#CC(Br)(Br)C(N)=O`, the Potency [1] was “inactive”, the outcome [2] was “inactive” and the max response [3] was -10%. For the same compound, the Potency [4] was “inactive”, the Potency [10] was “inactive” and the outcome [7] was “inactive”.
In the case of `CN(C)C1CCCCC1`, the Potency [1] is reported as “inactive”, the outcome [2] is reported as “inactive” and the Potency [4] is reported as “inactive”. For the same compound, the Potency [9] was “inactive”, the Potency [5] was “inactive” and the Potency [6] was “inactive”.
In the case of `CCOC(=O)NC(C)(C)Cc1ccc(Cl)cc1`, the Potency [8] is reported as “inactive”, the outcome [2] is reported as “inactive” and the max response [3] is reported as 0.66%. For the same compound, the Potency [9] was “inactive”, the Potency [5] was “inactive” and the Potency [6] was “inactive”. The outcome [7] was “inactive”.
For `CCC1(c2cccc(O)c2)CCCCN(C)C1` (stereo unspecified), the Potency [1] was “inactive”, the outcome [2] was “inactive” and the max response [3] was 3.71%. For the same compound, the Potency [4] was “inactive”, the Potency [5] was “inactive” and the Potency [6] was “inactive”. The outcome [7] was “inactive”.
In the case of `CN(CCO)CCO`, the Potency [1] is reported as “inactive”, the outcome [2] is reported as “inactive” and the max response [3] is reported as -0.53%. For the same compound, the Potency [4] was “inactive”, the Potency [10] was “inactive” and the Potency [5] was “inactive”. For the same compound, the Potency [6] was “inactive” and the outcome [7] was “inactive”.
In the case of `CCOC(=O)C(Cl)Cc1cc(-n2nc(C)n(C(F)F)c2=O)c(F)cc1Cl` (stereo unspecified), the Potency [1] is reported as “inactive”, the max response [3] is reported as 2.36% and the Potency [4] is reported as “inactive”. The Potency [5] was “inactive”, the Potency [6] was “inactive” and the outcome [7] was “inactive”.
With `CON(C)C(=O)Nc1ccc(Br)c(Cl)c1` the Potency [1] was “inactive”, the outcome [2] was “inactive” and the Potency [4] was “inactive”. For the same compound, the Potency [9] was “inactive”, the Potency [10] was “inactive” and the Potency [5] was “inactive”. For the same compound, the Potency [6] was “inactive”.
In the case of `CC(C)(C)c1cc(O)ccc1O`, the Potency [1] is reported as “inactive”, the outcome [2] is reported as “inactive” and the Potency [4] is reported as “inactive”. For the same compound, the Potency [9] was “inactive”, the Potency [10] was “inactive” and the Potency [5] was “inactive”. The Potency [6] was “inactive” and the outcome [7] was “inactive”.
In the case of `CCN(CC)C1CCCCC1`, the Potency [1] is reported as “inactive”, the outcome [2] is reported as “inactive” and the max response [3] is reported as 2.39%. For the same compound, the Potency [4] was “inactive”, the Potency [9] was “inactive” and the Potency [5] was “inactive”. The Potency [6] was “inactive” and the outcome [7] was “inactive”.
In the case of `Clc1cc2c(cc1Cl)Oc1cc(Cl)c(Cl)cc1O2`, the cytotoxicity increase [1] is reported as -35.9% [at 0.29 µM], the viability change, negative = cytotoxic [2] is reported as 0.0568% [at 0.29 µM] and the activity change [4] is reported as -30.3% [at 0.29 µM, active compounds read high]. It also gave a cytotoxicity increase [9] of -1.02% [at 0.29 µM], an activity change, negative = cytotoxic [10] of 1.14% [at 0.29 µM] and a cytotoxicity [5] of 2.11% [at 0.29 µM]. The Potency [6] was 0.0268 µM (active) and the activity change, negative = cytotoxicity [7] was -12.5% [at 0.29 µM].
In the case of `O=C/C=C/c1ccco1`, the Potency [1] is reported as “inactive”, the max response [3] is reported as 3.04% and the Potency [4] is reported as “inactive”. For the same compound, the Potency [9] was “inactive”, the Potency [10] was “inactive” and the Potency [5] was “inactive”. For the same compound, the Potency [6] was “inactive” and the outcome [7] was “inactive”.
For `C=CC1(C)OC(=O)N(c2cc(Cl)cc(Cl)c2)C1=O` (stereo unspecified), the Potency [1] was “inactive”, the outcome [2] was “inactive” and the max response [3] was -8.21% and -20%. For the same compound, the Potency [4] was “inactive”, the Potency [9] was “inactive” and the Potency [5] was “inactive”. For the same compound, the Potency [6] was “inactive” and the outcome [7] was “inactive”.
For `O=C1CC(=O)NC(=O)N1`, the Potency [1] was “inactive”, the outcome [2] was “inactive” and the max response [3] was 12.1%. For the same compound, the Potency [4] was “inactive”, the Potency [10] was “inactive” and the Potency [5] was “inactive”. For the same compound, the Potency [6] was “inactive” and the outcome [7] was “inactive”.
For `CCc1cc(OC)c(C[C@H](C)N)cc1OC`, the Potency [1] was “inactive”, the outcome [2] was “inactive” and the Potency [4] was “inactive”. The Potency [9] was “inactive”, the Potency [10] was “inactive” and the Potency [5] was “inactive”. The Potency [6] was “inactive” and the outcome [7] was “inactive”.
For `CCCN1CCC[C@@H]2Cc3nc(N)ncc3C[C@H]21`, the Potency [1] was 16.9 µM (active), the max response [3] was 3.64% and the Potency [4] was 16.9 µM (active). The Potency [10] was “inactive”, the Potency [5] was 21.3 µM (active) and the Potency [6] was 21.3 µM (active). The outcome [7] was “inactive”.
With `C=C1CC[C@@]2(O)[C@H]3Cc4ccc(O)c5c4[C@@]2(CCN3CC2CC2)[C@H]1O5` the Potency [8] was “inactive”, the outcome [2] was “inactive” and the max response [3] was 9.06%. The Potency [4] was “inactive”, the Potency [9] was “inactive” and the Potency [10] was “inactive”. The Potency [5] was “inactive”, the Potency [6] was “inactive” and the outcome [7] was “inactive”.
In the case of `O=C(O)C(Cl)Br` (stereo unspecified), the Potency [1] is reported as “inactive”, the outcome [2] is reported as “inactive” and the Potency [4] is reported as “inactive”. For the same compound, the Potency [9] was “inactive”, the Potency [10] was “inactive” and the Potency [5] was “inactive”. The Potency [6] was “inactive”.
For `CCC(=O)c1ccc(Cl)cc1`, the Potency [1] was “inactive”, the outcome [2] was “inactive” and the Potency [4] was “inactive”. The Potency [9] was “inactive”, the Potency [10] was “inactive” and the Potency [5] was “inactive”. The Potency [6] was “inactive”.
With `CC(C)(C)C(=O)C(Cl)Cl` the Potency [1] was “inactive”, the outcome [2] was “inactive” and the max response [3] was -2.49%. The Potency [4] was “inactive”, the Potency [10] was “inactive” and the Potency [5] was “inactive”. For the same compound, the Potency [6] was “inactive” and the outcome [7] was “inactive”.
With `CC(O)CCl` (stereo unspecified) the Potency [1] was “inactive”, the outcome [2] was “inactive” and the max response [3] was 1.35%. For the same compound, the Potency [4] was “inactive”, the Potency [10] was “inactive” and the Potency [5] was “inactive”. The Potency [6] was “inactive” and the outcome [7] was “inactive”.
In the case of `CCN[C@H](C)Cc1cccc(C(F)(F)F)c1`, the outcome [2] is reported as “inactive”, the max response [3] is reported as -6.31% and the Potency [4] is reported as “inactive”. For the same compound, the Potency [9] was “inactive”, the Potency [10] was “inactive” and the Potency [5] was “inactive”. For the same compound, the Potency [6] was “inactive” and the outcome [7] was “inactive”.

From PubChem BioAssay (Tox21)
